The entries come from a sample that favours hits as a whole.
ST2 inh: IL1RL1 inhibition; AlphaLISA ST2-Fc/biotin-IL-33 interaction, 1 h; AID 1259354; Q01638; 2.3% of 78,000 active; inhibition, % for hits at 17 µM; in the data active means inhibition above about 30%
Target sequence (Q01638 whole entry, looked up): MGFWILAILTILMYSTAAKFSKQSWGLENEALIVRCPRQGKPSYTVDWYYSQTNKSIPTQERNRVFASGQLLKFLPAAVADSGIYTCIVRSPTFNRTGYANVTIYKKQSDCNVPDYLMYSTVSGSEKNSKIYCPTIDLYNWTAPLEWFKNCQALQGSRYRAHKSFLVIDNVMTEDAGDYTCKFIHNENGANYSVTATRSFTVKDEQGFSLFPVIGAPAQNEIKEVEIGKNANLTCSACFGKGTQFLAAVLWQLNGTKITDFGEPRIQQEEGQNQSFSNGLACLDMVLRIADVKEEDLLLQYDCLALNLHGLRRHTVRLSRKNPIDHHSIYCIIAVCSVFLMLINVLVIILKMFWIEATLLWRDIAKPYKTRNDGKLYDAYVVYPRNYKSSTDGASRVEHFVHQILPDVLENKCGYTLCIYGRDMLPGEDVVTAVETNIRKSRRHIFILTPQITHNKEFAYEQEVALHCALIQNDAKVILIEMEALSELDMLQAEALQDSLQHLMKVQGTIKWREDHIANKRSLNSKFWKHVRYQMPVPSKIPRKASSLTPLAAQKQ
Starred values were filed as active, the others as inactive; i = inactive.

SMILES	ST2 inh
CC(C)c1nnc(NC(=O)c2ccc(Br)cc2)s1	i
Cc1c(N=Cc2cc([N+](=O)[O-])ccc2N2CCCC2)c(=O)n(-c2ccccc2)n1C	36%*
O=C(CN(C1CCCCC1)S(=O)(=O)c1ccc(Br)cc1)NC1CC1	i
COc1ccccc1CN1C(=O)CCC1(C)C(=O)NC1CCC(C)CC1 (stereo not drawn)	i
COC(=O)c1sc2ccccc2c1NC(=O)C1CCCCC1	i
COCCN1CCCC(O)(CNC2CCN(c3ccccc3F)CC2)C1=O (stereo not drawn)	i
COc1ccc(C2C3=C(CCCC3=O)Nc3nc(SCc4ccccc4)[nH]c(=O)c32)cc1 (stereo not drawn)	i
COc1ccccc1C(=O)Nc1ccc(-c2nc3cc(C)ccc3o2)cc1	i
O=C(O)c1ccc(NC(=O)c2ccc(C(=O)Nc3ccc(C(=O)O)cc3)cc2)cc1	i
COc1cc([N+](=O)[O-])ccc1N1C(=O)c2c(C)nc3ccccc3c2C1=O	i
O=C(Nc1ccccc1Cl)c1ccccc1[N+](=O)[O-]	i
O=C(CN1C(=O)CC(c2ccccc2)=Nc2ccccc21)Nc1ccc(F)cc1	i
CC(=O)Nc1ccc(S(=O)(=O)Nc2ccc3n(c2=O)C[C@H]2C[C@@H]3CN(C(=O)Cc3cccs3)C2)cc1	i
O=C(CSc1nc2ccccc2s1)Nc1ccccc1	i
Fc1ccc(-c2csc(Nc3ccc(Cl)cc3)n2)cc1	i
O=c1oc(-c2ccccc2Cl)nc2sc3c(c12)CCC3	45%*
CCCCN(C)S(=O)(=O)c1ccc(C(=O)Nc2nnc(-c3cccc(OC)c3)o2)cc1	i
COc1cc(C(=O)Nc2nnc(N=Cc3ccc([N+](=O)[O-])s3)s2)cc(OC)c1OC	i
CCOc1ccc(C(=O)Nc2c(C)cccc2CC)cc1[N+](=O)[O-]	i
COc1cccc(C2C(C#N)=C(N)Oc3c2c(=O)n(C)c(=O)n3C)c1 (stereo not drawn)	i
CCCOc1ccc(C(=O)Nc2cc(-c3nc4ncccc4o3)ccc2C)cc1	i
Cc1ccccc1CSC1=NCCN1C(=O)c1ccc(Br)o1	i
Cc1ccccc1NC(=O)C(NS(=O)(=O)c1cccs1)C(C)C (stereo not drawn)	i
O=C1CC2(CCN(S(=O)(=O)c3ccc(-n4cccn4)cc3)CC2)CN1	i
Cc1cc(C)c(N2CCC(=O)N2)c(C)c1	33%*
SMILES	ST2 inh
Cc1ccc(S(=O)(=O)N2CCCCC2)cc1	i
O=C(O)CCC(=O)Nc1ccc(C(=O)O)cc1	i
O=C(CSC1CC(=O)N(c2ccc(C(=O)O)cc2)C1=O)Nc1ccc(F)cc1 (stereo not drawn)	i
CCOc1ccc(C2C(C#N)=C(N)Oc3n[nH]c(-c4ccc(C)cc4)c32)cc1 (stereo not drawn)	i
COc1ccc(C(=O)c2oc3ccccc3c2NC(=O)c2ccco2)cc1	31%*
N#Cc1c(NC(=O)c2cc(-c3ccco3)on2)sc2c1CCCC2	i
Cn1c(=O)c2c(nc(NCCc3ccc(Cl)cc3)n2C)n(C)c1=O	i
COc1ccc(C=Nc2sc3c(c2C#N)CCC(C)C3)cc1OC (stereo not drawn)	39%*
COc1ccc(OCC(=O)Nc2cc(Cl)ccc2OCc2cc(=O)n3oc(C)cc3n2)cc1	i
CC(C)CN1CCNC(=O)C1CC(=O)N(C)Cc1cccc2cccnc12 (stereo not drawn)	79%*
CCOc1ccc(-c2csc(/C(C#N)=C/c3ccc(N(C)C)cc3)n2)cc1	65%*
COC(=O)c1ccc(-c2noc(C[C@@H]3O[C@H](CNC(=O)NC(C)C)[C@@H](O)[C@H]3O)n2)cc1	i
CCN(CC)C(=NS(=O)(=O)c1ccc(C)cc1)c1ccc(F)cc1	i
c1cncc(-c2nnc([C@H]3CCN(C4CCCCC4)C3)o2)c1	i
Cc1cccc(N=c2oc3ccc(Br)cc3cc2C(N)=O)c1	i
c1ccc2oc(CN3Cc4[nH]cnc4C[C@H]3c3nc(-c4ccc5c(c4)OCO5)no3)cc2c1	61%*
CCN1CCN(CCCNC(=O)c2cccn2-c2nnc(N3CCCCC3)s2)CC1	i
CC1CCN(c2nc3c(c(=O)n(C)c(=O)n3C)n2Cc2cccc(F)c2)CC1	i
COC(=O)C1=C(NC(=O)c2ccc(C(C)(C)C)cc2)CCS1	53%*
CC(C)(C)c1ccc(-c2cc(C[C@H]3CNCC[C@H]3CC(=O)NCc3ccc(F)cc3)no2)cc1	i
CCn1c(C2CCCN(Cc3cc4c(cc3C)OCCO4)C2)n[nH]c1=O (stereo not drawn)	i
COc1ccccc1CNc1ccc2c(c1)ncn2C(C)(C)C	i
COc1ccc(C(=O)Nc2cccc(NC(=O)c3ccccc3Cl)c2)cc1Br	59%*
COc1ccc(/C=C2\SC(=O)N(CC(=O)N3CCCCC3)C2=O)cc1OC	i
COc1cc(C)c(CN2CCN(c3ccc([N+](=O)[O-])cc3)CC2)cc1C	32%*
SMILES	ST2 inh
COc1ccc2c(c1)CCc1c(C(=O)NCCCN3CCOCC3)noc1-2	i
CC(C)CNc1nc(-c2ccc([N+](=O)[O-])cc2)nc2ccccc12	i
C=C(C)COc1ccc2cc(-c3nc4ccccc4s3)c(=O)oc2c1	i
COc1ccc(Cl)cc1C(=O)Nc1nnc(CCC(=O)c2ccccc2)s1	i
N#Cc1cc(C#N)c(SCc2ccc([N+](=O)[O-])cc2)nc1N	i
N=C1S/C(=C\c2ccc(-c3ccc([N+](=O)[O-])cc3)o2)C(=O)N1c1nccs1	34%*
COc1ccc(C2CC(c3ccccc3)=NN2C(=O)c2cc(OC)c(OC)c(OC)c2)cc1 (stereo not drawn)	i
COc1ccc(N2C(=O)C(N3C(=O)c4ccc([N+](=O)[O-])cc4C3=O)C2c2ccc(F)cc2)cc1 (stereo not drawn)	i
O=C(CN1C(=O)/C(=C\c2ccc(C(F)(F)F)cc2)Sc2ccccc21)N1CCCC1	30%*
O=C(CN1C(=O)c2ccccc2C1=O)Nc1nnc(Cc2ccc(Cl)cc2)s1	i
COc1ccc(/C=C2\C=C(c3ccc(Cl)cc3)OC2=O)c(C)c1	i
CCCCNS(=O)(=O)c1cc(OC)ccc1OC	i
CNc1nc2c(C)cccn2c(=O)c1C=NCCO	83%*
Cc1cc(Br)cc2c1N(C)C(=O)C2=O	i
CCc1ccc2nc(N3CCC(C(=O)NC(C)C)CC3)sc2c1	i
O=C(Nc1ccc(S(=O)(=O)N2CCCC2)cc1)C(F)(F)F	i
CC(=O)N1c2ccc(S(=O)(=O)N3CCCCC3)cc2CC1C(=O)N1CCc2ccccc2C1 (stereo not drawn)	i
Cc1ccc(S(=O)(=O)N2CCN(S(=O)(=O)c3ccc(C)c([N+](=O)[O-])c3)C2)cc1	i
COc1ccc(C(=O)Nc2ccc(N3CCCC3)cc2)cc1OC	35%*
Cc1nn(Cc2ccc(Cl)c(Cl)c2)c(C)c1NC(=O)c1noc2c1CCCC2	i
O=C1CCCN1CCC(=O)N1CCOC(c2ccc(Cl)c(Cl)c2)C1 (stereo not drawn)	i
COCc1nc(NCc2nc(C)c3c(n2)CCCC3)c2cnn(C)c2n1	i
COc1ccc(NC(=O)CCC2CCCN(S(=O)(=O)N(C)C)C2)c(C)c1 (stereo not drawn)	i
Cc1ccc(Nc2nc(-c3ccc(O)c(O)c3)cs2)nc1	42%*
COc1ccc(C(=O)Oc2ccc3c4c(c(=O)oc3c2)CCC4)cc1OC	i
SMILES	ST2 inh
COCCN(Cc1cccs1)Cc1cccc2cnccc12	i
COc1ccc(/C=C(/NC(=O)c2cccs2)C(=O)NC(C)(C)C)cc1OC	i
Cc1ccc(-c2csc(/C(C#N)=C/c3cccs3)n2)cc1	64%*
Cc1nc(C(C)N(C)C(=O)Nc2ccc3c(c2)OCO3)c(C)s1 (stereo not drawn)	i
CC(=O)C1=NN(c2ccccc2)C2C(=O)N(c3ccc(Cl)cc3)C(=O)C12 (stereo not drawn)	i
Cc1nc2c(C)cccc2cc1C(=O)N1CCC(c2cc(CC(=O)O)[nH]n2)CC1	i
O=C(c1ccc(N2CCC(NCC3(N4CCOCC4)CCCC3)CC2)cc1)N1CCCC(O)C1 (stereo not drawn)	31%*

Screening results deposited in PubChem BioAssay by Paczesny and Yang Labs, IUPUI and University of Michigan.
